target: ZNF77; assay: pooled miR-30 sensor sort-seq; sequence = guide strand; details: shRNA
Also: reference of the scale not given here.

Sequence | sensor-assay potency score (higher = more potent)
TACAATTTCTTCATCATTGGAT | 0.581
TAAATGTAACAATCCAAGGAGG | -0.849
TAATACATAAAGGTCTTCCCAC | -0.234
TAAAGTAAGTGGGACATCCGAA | -0.639
TATGTCACAGATGCTGTCCTTG | -0.213
TTCCACATTTCTGACATTCATA | -1.1
TTAGGTACAAAATAAGTGCTAT | 0.0583
TAGACCAGGAATCACTTCCTGT | -0.274
TTTTCTCCAAAAATAGACCAGG | -0.35
TTACGGTTGAACACTCTCCCAG | -0.487
TAACATAAATGTAACAATCCAA | -0.347
TTCGGTAGGGTAACTCTTGTGC | 0.248

target: ZNF829; assay: as above; details: shRNA

Sequence | sensor-assay potency score (higher = more potent)
TTGTAGAAGTTCATCATGCATT | -0.541
TGAACTACAACTAAAAGCCTTG | -0.242
TTGACTGAAATGTCTCTTCTTT | 0.505
TACTTGACTGAAATGTCTCTTC | 0.284
TTCATCTGTATGGATTCTCTGA | 0.0212
TTCTTCACATTCATAGAGCTTC | -0.0675
TTCTCCAACATCACTTCTTTGT | -0.439
TTGAGCAATACTTAAAGGCTTT | -0.25
TTTACCAGTGTGAATCCTCTGA | 0.327
TTCTACATTCTTCACATTCATA | -1.09
TTGAATAAGTTCTGAGCTCTGA | 0.585
TAATATTTTGGTCTCACACATT | -1.12
